Results published in PMC7862700, “An all-to-all approach to the identification of sequence-specific readers for epigenetic DNA modifications on cytosine”.

Columns and labels:
Assay in all cases: DAPPL (digital affinity profiling via proximity ligation, sequencing); 10 mM Tris-HCl pH 7.5, 50 mM NaCl, 1 mM DTT, 4% glycerol, room temperature, 30 min; GST-TFs on glutathione beads, 16-mer random dsDNA library, 0.1% formaldehyde crosslink after washing; high values mean tight binding
[1] = target: T1, FEV (Homo sapiens, UniProt Q99581 1-238); conditions: protein: recombinant; tags: N-terminal GST; dsDNA, one strand shown
T1 sequence: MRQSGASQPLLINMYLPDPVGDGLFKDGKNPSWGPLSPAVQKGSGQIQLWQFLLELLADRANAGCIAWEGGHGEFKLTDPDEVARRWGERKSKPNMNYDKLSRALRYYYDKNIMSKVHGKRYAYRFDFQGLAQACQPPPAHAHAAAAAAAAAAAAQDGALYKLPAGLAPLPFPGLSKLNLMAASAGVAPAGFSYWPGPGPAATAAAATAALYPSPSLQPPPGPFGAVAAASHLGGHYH
Procedure, shortened: (§1)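 The binding signal reported is, for every hexamer, its read frequency for a factor over its read frequency for the tag-only sample. Reads came from pools of yeast-expressed, GST-fused human transcription factors on glutathione beads, barcoded with DNA and mixed with that sample, which were incubated with 200 nmole of a random double-stranded 16-mer DNA library in Tris/NaCl/DTT/glycerol buffer at room temperature for 30 min. After washing, the pools were crosslinked with 0.1% formaldehyde, proximity-ligated with BsaI/T4 ligase for 1 h at 37 °C, PCR-amplified and sequenced on an Illumina NextSeq500.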

[2] = target: ETV5 (Homo sapiens, UniProt P41161 1-510); conditions: protein: recombinant; tags: N-terminal GST; dsDNA, one strand shown
Chain of ETV5 (P41161 whole entry): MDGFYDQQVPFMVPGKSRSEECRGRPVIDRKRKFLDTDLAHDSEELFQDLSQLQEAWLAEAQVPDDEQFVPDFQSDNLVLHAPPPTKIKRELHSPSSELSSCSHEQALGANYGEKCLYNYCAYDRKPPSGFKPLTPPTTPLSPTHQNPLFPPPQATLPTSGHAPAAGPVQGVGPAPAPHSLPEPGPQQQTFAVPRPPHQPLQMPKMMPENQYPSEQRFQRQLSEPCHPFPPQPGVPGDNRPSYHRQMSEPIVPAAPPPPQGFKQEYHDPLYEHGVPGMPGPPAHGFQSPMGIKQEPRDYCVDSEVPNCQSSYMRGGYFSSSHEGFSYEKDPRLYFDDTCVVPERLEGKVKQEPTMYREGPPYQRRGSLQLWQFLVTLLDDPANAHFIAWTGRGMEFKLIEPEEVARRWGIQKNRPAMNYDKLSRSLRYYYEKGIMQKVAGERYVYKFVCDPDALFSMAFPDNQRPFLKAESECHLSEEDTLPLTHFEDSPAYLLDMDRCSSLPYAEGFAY
Procedure, shortened: as §1

[3] = target: HSF1 (Homo sapiens, UniProt Q00613 1-529); conditions: protein: recombinant; tags: N-terminal GST; chain copies: 3; dsDNA, one strand shown
Chain of HSF1 (Q00613 whole entry): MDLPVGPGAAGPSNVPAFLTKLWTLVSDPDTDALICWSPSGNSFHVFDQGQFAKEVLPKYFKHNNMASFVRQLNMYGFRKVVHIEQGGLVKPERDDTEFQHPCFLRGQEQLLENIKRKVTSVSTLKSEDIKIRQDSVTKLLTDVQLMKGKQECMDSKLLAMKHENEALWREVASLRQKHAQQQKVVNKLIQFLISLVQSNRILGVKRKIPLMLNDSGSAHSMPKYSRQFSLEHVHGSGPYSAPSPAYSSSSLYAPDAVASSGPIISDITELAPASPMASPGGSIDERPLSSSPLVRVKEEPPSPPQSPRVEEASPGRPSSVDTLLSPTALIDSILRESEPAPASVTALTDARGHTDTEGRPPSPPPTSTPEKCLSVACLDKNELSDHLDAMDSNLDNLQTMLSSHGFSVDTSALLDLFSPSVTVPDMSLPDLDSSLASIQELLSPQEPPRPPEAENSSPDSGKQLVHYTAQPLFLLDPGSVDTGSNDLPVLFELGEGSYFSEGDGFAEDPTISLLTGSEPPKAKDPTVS
Procedure, shortened: as §1

[4] = target: T2, SPIC (Homo sapiens, UniProt Q8N5J4 1-248); conditions: protein: recombinant; tags: N-terminal GST; dsDNA, one strand shown
T2 sequence: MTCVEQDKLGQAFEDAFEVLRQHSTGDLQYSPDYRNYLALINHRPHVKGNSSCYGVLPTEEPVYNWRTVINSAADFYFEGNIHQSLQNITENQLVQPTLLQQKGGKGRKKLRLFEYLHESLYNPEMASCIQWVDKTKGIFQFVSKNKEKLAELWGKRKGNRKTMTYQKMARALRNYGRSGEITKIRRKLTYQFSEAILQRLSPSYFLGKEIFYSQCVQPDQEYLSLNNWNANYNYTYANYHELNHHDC
Procedure, shortened: as §1

[5] = target: ELF4 (Homo sapiens, UniProt Q99607 1-663); conditions: protein: recombinant; tags: N-terminal GST; dsDNA, one strand shown
Chain of ELF4 (Q99607 whole entry): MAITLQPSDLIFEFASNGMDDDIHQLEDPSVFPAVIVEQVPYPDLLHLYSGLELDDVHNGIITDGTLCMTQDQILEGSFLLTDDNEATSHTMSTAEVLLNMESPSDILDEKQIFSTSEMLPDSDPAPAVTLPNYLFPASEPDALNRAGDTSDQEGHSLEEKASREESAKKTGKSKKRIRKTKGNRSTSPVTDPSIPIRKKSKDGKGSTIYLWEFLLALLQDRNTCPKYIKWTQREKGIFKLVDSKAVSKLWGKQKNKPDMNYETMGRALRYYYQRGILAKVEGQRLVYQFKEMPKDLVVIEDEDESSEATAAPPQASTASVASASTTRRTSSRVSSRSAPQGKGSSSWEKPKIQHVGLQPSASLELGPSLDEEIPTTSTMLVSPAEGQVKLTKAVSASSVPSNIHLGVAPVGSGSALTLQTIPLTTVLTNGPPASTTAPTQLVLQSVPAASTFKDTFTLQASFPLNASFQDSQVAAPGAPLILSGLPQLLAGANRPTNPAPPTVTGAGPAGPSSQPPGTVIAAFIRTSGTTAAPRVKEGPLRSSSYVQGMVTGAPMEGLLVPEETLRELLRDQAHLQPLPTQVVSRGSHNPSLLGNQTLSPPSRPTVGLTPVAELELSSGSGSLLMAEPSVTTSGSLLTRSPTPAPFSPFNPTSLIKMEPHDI
Procedure, shortened: as §1

[6] = target: T3, ELK4 (Homo sapiens, UniProt P28324-2 1-405); conditions: protein: recombinant; tags: N-terminal GST; dsDNA, one strand shown
T3 sequence: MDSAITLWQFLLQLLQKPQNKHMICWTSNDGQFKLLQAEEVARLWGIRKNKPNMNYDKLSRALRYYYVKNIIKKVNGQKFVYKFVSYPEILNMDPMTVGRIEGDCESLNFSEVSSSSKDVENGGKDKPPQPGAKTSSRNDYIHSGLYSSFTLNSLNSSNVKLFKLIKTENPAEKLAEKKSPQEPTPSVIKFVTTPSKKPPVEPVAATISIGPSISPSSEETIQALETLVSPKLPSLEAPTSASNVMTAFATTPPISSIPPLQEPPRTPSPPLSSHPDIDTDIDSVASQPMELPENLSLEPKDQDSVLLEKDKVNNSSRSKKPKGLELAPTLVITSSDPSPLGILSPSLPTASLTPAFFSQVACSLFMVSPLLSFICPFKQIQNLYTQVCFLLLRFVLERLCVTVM
Procedure, shortened: as §1

[7] = target: T4, ETV2 (Homo sapiens, UniProt O00321 1-342); conditions: protein: recombinant; tags: N-terminal GST; dsDNA, one strand shown
T4 sequence: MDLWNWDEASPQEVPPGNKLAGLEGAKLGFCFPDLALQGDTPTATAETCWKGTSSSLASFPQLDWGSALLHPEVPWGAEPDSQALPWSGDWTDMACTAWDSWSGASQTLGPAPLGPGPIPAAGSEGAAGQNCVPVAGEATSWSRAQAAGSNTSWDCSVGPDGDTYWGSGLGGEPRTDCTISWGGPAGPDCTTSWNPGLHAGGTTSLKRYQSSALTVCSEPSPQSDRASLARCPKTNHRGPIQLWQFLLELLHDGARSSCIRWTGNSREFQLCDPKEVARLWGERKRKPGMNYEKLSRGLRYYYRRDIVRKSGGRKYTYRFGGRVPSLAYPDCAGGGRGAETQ
Procedure, shortened: as §1

[8] = target: T5, ELF3 (Homo sapiens, UniProt P78545 1-371); conditions: protein: recombinant; tags: N-terminal GST; dsDNA, one strand shown
T5 sequence: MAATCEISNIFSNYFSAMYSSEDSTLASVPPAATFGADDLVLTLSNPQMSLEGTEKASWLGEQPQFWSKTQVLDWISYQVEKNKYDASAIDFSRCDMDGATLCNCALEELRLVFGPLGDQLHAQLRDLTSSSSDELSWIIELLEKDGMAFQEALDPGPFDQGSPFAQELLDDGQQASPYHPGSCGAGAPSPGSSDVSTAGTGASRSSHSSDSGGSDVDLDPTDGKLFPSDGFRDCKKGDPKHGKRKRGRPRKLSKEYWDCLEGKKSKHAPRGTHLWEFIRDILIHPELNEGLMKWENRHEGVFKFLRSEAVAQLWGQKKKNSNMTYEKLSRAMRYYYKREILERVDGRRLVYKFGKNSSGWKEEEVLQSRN
Procedure, shortened: as §1

[9] = target: CRX (Homo sapiens, UniProt O43186 1-299); conditions: protein: recombinant; tags: N-terminal GST; dsDNA, one strand shown
Chain of CRX (O43186 whole entry): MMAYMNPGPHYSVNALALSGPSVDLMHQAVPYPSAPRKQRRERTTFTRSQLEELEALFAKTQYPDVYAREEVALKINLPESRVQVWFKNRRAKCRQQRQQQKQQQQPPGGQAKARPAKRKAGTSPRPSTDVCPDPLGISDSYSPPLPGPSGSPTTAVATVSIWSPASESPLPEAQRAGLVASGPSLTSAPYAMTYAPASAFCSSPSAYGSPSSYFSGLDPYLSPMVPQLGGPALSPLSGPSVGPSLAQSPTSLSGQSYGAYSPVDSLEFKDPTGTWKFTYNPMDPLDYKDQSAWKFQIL
Procedure, shortened: as §1

[10] = target: ETV1 (Homo sapiens, UniProt P50549 1-477); conditions: protein: recombinant; tags: N-terminal GST; dsDNA, one strand shown
Chain of ETV1 (P50549 whole entry): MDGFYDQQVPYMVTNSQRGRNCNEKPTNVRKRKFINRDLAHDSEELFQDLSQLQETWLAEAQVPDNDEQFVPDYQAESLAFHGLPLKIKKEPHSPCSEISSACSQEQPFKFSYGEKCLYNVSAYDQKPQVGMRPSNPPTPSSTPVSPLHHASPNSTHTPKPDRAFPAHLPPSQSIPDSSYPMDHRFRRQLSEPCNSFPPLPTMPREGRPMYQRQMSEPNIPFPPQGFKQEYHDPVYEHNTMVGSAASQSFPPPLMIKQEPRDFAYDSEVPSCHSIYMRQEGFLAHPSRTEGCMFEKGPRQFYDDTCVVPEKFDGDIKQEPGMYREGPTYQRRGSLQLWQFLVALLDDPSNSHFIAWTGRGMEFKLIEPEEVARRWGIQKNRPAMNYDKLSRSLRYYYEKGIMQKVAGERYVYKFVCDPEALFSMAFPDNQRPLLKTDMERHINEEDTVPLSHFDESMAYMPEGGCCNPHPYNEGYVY
Procedure, shortened: as §1

[11] = target: T6, ERF (Homo sapiens, UniProt P50548 1-548); conditions: protein: recombinant; tags: N-terminal GST; dsDNA, one strand shown
T6 sequence: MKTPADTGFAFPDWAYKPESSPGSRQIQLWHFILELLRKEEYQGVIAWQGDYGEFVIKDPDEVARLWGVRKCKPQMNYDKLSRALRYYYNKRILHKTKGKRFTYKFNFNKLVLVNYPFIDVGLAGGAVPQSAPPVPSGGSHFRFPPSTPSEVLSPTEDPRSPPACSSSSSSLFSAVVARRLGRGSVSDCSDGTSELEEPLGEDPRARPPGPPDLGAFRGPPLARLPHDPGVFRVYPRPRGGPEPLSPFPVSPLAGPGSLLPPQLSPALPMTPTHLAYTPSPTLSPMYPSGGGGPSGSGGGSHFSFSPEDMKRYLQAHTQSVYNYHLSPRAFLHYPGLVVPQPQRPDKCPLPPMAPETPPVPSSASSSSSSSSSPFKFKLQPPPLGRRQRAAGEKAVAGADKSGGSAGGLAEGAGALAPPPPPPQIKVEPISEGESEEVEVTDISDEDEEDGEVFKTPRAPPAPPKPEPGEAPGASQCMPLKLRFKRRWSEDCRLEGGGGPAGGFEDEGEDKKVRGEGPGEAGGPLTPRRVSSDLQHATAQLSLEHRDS
Procedure, shortened: as §1

[12] = target: T7, ETV3L (Homo sapiens, UniProt Q6ZN32 1-361); conditions: protein: recombinant; tags: N-terminal GST; dsDNA, one strand shown
T7 sequence: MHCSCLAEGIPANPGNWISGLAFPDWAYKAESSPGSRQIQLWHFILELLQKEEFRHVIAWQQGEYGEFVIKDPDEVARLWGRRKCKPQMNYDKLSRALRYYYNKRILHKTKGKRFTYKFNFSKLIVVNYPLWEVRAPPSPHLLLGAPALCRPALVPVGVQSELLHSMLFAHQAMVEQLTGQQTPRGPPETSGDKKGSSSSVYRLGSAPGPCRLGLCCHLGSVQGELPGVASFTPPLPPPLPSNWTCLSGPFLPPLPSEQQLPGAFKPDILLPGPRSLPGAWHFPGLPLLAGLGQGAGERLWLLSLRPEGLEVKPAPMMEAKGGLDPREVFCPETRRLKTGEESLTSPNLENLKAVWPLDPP
Procedure, shortened: as §1

[13] = target: T8, ETS2 (Homo sapiens, UniProt P15036 1-469); conditions: protein: recombinant; tags: N-terminal GST; dsDNA, one strand shown
T8 sequence: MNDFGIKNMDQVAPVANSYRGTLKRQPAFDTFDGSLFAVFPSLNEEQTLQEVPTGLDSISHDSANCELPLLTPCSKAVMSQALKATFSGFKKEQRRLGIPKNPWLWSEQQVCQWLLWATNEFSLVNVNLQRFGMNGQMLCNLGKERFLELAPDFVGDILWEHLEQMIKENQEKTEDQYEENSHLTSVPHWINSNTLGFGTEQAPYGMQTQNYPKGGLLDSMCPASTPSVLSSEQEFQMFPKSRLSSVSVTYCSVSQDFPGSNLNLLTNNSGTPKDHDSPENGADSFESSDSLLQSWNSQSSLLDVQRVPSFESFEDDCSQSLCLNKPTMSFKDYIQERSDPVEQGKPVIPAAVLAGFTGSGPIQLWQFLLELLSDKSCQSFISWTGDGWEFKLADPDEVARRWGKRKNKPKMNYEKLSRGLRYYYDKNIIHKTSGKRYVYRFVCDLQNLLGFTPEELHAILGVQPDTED
Procedure, shortened: as §1

[14] = target: T9, SPDEF (Homo sapiens, UniProt O95238 1-335); conditions: protein: recombinant; tags: N-terminal GST; dsDNA, one strand shown
T9 sequence: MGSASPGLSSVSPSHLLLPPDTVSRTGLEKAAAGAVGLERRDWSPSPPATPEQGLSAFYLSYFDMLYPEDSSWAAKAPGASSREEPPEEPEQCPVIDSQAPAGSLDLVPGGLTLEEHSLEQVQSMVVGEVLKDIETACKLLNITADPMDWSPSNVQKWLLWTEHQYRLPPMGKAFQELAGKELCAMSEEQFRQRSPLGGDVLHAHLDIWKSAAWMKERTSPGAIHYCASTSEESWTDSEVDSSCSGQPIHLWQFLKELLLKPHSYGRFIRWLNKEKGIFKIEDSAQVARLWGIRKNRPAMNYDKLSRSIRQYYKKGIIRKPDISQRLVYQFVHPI
Procedure, shortened: as §1

[15] = target: T10, ETV7 (Homo sapiens, UniProt Q9Y603 1-341); conditions: protein: recombinant; tags: N-terminal GST; dsDNA, one strand shown
T10 sequence: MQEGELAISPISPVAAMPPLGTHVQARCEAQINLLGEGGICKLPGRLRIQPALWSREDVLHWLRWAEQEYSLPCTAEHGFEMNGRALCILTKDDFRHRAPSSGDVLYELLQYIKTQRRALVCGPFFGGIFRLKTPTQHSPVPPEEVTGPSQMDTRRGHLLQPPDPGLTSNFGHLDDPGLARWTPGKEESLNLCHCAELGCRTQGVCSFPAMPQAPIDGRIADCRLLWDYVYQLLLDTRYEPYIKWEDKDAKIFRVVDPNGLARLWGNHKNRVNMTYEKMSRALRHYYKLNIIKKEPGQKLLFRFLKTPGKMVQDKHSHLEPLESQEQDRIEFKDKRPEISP
Procedure, shortened: as §1

[16] = target: T11, ELF5 (Homo sapiens, UniProt Q9UKW6-2 1-255); conditions: protein: recombinant; tags: N-terminal GST; dsDNA, one strand shown
T11 sequence: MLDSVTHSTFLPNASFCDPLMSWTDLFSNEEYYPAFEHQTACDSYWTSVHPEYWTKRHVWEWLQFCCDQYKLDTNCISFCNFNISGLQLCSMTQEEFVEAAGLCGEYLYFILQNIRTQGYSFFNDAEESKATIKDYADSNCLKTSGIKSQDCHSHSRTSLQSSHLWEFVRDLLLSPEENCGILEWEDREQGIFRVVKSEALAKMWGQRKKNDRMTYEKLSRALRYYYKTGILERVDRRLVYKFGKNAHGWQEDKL
Procedure, shortened: as §1

[17] = target: T12, ETV3 (Homo sapiens, UniProt P41162-2 1-143); conditions: protein: recombinant; tags: N-terminal GST; dsDNA, one strand shown
T12 sequence: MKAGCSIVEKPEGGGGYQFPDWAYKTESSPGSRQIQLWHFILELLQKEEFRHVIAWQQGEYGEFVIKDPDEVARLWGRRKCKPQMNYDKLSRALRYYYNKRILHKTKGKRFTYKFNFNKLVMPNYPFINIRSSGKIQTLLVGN
Procedure, shortened: as §1

[18] = target: ETV6 (Homo sapiens, UniProt P41212 1-452); conditions: protein: recombinant; tags: N-terminal GST; dsDNA, one strand shown
Chain of ETV6 (P41212 whole entry): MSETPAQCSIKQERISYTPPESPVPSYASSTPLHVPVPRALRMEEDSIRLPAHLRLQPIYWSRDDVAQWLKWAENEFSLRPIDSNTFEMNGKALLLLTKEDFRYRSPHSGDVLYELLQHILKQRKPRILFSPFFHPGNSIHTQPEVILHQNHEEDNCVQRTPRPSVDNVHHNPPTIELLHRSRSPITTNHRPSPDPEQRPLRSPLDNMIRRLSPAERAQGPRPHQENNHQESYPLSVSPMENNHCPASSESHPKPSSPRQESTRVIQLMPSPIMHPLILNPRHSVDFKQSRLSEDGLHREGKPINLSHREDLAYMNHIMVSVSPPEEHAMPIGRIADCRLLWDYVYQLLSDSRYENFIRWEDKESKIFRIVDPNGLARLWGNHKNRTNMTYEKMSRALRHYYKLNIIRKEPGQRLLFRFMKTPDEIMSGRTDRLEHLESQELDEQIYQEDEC
Procedure, shortened: as §1

CCCTGG
binding signal [1]: 1.08 fold enrichment (6-mer frequency, TF over GST control)
binding signal [2]: 1.09 fold enrichment (6-mer frequency, TF over GST control)
binding signal [3]: 1.11 fold enrichment (6-mer frequency, TF over GST control)
binding signal [4]: 1.25 fold enrichment (6-mer frequency, TF over GST control)
binding signal [5]: 1.14 fold enrichment (6-mer frequency, TF over GST control)
binding signal [6]: 1.21 fold enrichment (6-mer frequency, TF over GST control)
binding signal [7]: 1.04 fold enrichment (6-mer frequency, TF over GST control)
binding signal [8]: 1 fold enrichment (6-mer frequency, TF over GST control)
binding signal [9]: 1.06 fold enrichment (6-mer frequency, TF over GST control)
binding signal [10]: 1.18 fold enrichment (6-mer frequency, TF over GST control)
binding signal [11]: 1.24 fold enrichment (6-mer frequency, TF over GST control)
binding signal [12]: 1.16 fold enrichment (6-mer frequency, TF over GST control)
binding signal [13]: 1.06 fold enrichment (6-mer frequency, TF over GST control)
binding signal [14]: 1.02 fold enrichment (6-mer frequency, TF over GST control)
binding signal [15]: 1.26 fold enrichment (6-mer frequency, TF over GST control)
binding signal [16]: 1.06 fold enrichment (6-mer frequency, TF over GST control)
binding signal [17]: 1.13 fold enrichment (6-mer frequency, TF over GST control)
binding signal [18]: 1.05 fold enrichment (6-mer frequency, TF over GST control)
